Shown are actives, neighbours in structure and some others; about 1.1% of the full set was active somewhere.
RN4220 kill = kills Staphylococcus aureus RN4220; AID 1259311; 330,000 compounds, 0.33% hits; S. aureus RN4220 growth, OD600, 16 h; inhibition, % (test concentration not listed); in the data active = inhibition above about 85%;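 also: plate controls were untreated cells for no effect and reference antibiotic for full effect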
SSB-PriA inh = blocks PriA binding to SSB C-terminal tail | AlphaScreen SSBct-PriA binding, biotinylated peptide | 430,000 compounds, 0.6% hits | inhibition, % at 33 µM | AID 1272365; in the data active = inhibition mostly above about 37%, no sharp cut-off; inactive = mostly below about 20%;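 also: plate controls were negative control peptide for no effect and reference peptide for full effect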
Sa ugtP lethal = compounds lethal to S. aureus RN4220 ugtP deletion mutant. OD600 growth, 16 h. growth inhibition, % (concentration not given with the values). 330,000 compounds, 0.54% hits. AID 1259309; in the data active = growth inhibition above about 68%;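 also: plate controls were untreated wells for no effect and antibiotic for full effect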
Mtb hypoxia rep = Mtb hypoxia fluorescent reporter inhibition; M. tuberculosis hypoxia-regulated fluorescent reporter, fluorescence; fluorescence inhibition, % (no concentration beside the values); 300,000 compounds, 0.1% hits; AID 1159583; in the data active = fluorescence inhibition mostly above about 23%, no sharp cut-off; inactive = mostly below about 17%
* = called active by the depositor; ! = a repeat was not active.

Results for CC1CCN(c2c([N+](=O)[O-])nn(-c3ccc4c(c3)OCCO4)[n+]2[O-])CC1 ?
RN4220 kill: -0.9; SSB-PriA inh: 40.1*; Sa ugtP lethal: 0.2; Mtb hypoxia rep: -2.9

How did O=c1c2ccccc2c(-c2nc(-c3cccc(C(F)(F)F)c3)no2)cn1-c1ccc(Cl)cc1 do in these assays?
SSB-PriA inh: -9.0

Results for C#CC[N+](C)(C)CCCCCCCCCCCC ?
RN4220 kill: 98.9*; SSB-PriA inh: 2.2; Sa ugtP lethal: 98.9*; Mtb hypoxia rep: 15.0

How did Cc1noc(CNC(=O)Cc2cn(C)c3ccccc23)n1 do in these assays?
SSB-PriA inh: 2.0

How did Oc1ccccc1-c1n[nH]c(-c2ccccn2)n1 do in these assays?
SSB-PriA inh: 93.8*

What do the screens show for `Cc1cccc(C)c1NC(=O)CSc1cccc2cccnc12`?
SSB-PriA inh: 48.6

What do the screens show for `COCCNC(=O)Nc1cc(OC)cc2cccnc12`?
SSB-PriA inh: 53.0*

How did NC(=O)COC(=O)c1cccc2c1-c1ccccc1C2=O do in these assays?
SSB-PriA inh: -11.0

Results for COc1cccc2cc(C(=O)Nc3nnc(-c4cc(Cl)sc4Cl)o3)oc12 ?
SSB-PriA inh: -6.0

What do the screens show for `N#CC1=C(N)Oc2c(ccc3cccnc23)C1c1cccnc1` (configuration not stated)?
RN4220 kill: 0.0; SSB-PriA inh: 88.2*; Sa ugtP lethal: -0.3; Mtb hypoxia rep: 9.5

How did CC1(N2CCCCC2)C(=O)c2ccccc2C1=O do in these assays?
RN4220 kill: 3.3; SSB-PriA inh: 3.0; Sa ugtP lethal: 2.2; Mtb hypoxia rep: 2.5

How did O=C(NN=Cc1ccccc1)c1ccc(OCc2ccccc2)cc1 do in these assays?
RN4220 kill: 3.1; SSB-PriA inh: -4.2; Sa ugtP lethal: 6.7; Mtb hypoxia rep: 8.7

How did CCCCOc1ccc(C(=O)NCC(=O)NNC(=S)Nc2ccc(Cl)c(Cl)c2)cc1 do in these assays?
SSB-PriA inh: 0.0

What do the screens show for `Cn1c(COc2ccc(Cl)cc2)nnc1SCC(=O)NC1CC1`?
RN4220 kill: 4.6; SSB-PriA inh: 1.1; Sa ugtP lethal: 3.3; Mtb hypoxia rep: 34.3*

How did CCc1cc(=O)[nH]c(-n2nc(C)cc2N)n1 do in these assays?
SSB-PriA inh: 93.0*

How did Cc1ccc2nc(-c3cccc(NS(C)(=O)=O)c3)cc(-c3ccccc3)c2c1 do in these assays?
RN4220 kill: -3.9; SSB-PriA inh: 12.1; Sa ugtP lethal: 94.1*; Mtb hypoxia rep: 5.0

What do the screens show for `CC12CCC(O)CC1=CCC1C2CCC2(C)C(c3ccn[nH]3)CCC12` (configuration not stated)?
RN4220 kill: -0.8; SSB-PriA inh: -6.5; Sa ugtP lethal: 97.6*; Mtb hypoxia rep: -6.3

How did O=C(CSc1n[nH]c(-c2ccccn2)n1)Nc1ccc(Cl)cc1Cl do in these assays?
SSB-PriA inh: 23.3

How did O=C(N/N=C/c1c(O)n(C2CCCCC2)c(=S)[nH]c1=O)c1ccccc1O do in these assays?
RN4220 kill: 76.7; Sa ugtP lethal: 92.4*; Mtb hypoxia rep: 8.3

Results for O=C(COc1ccccc1)Nc1nc2c(s1)-c1cccc3cccc-2c13 ?
SSB-PriA inh: 42.0*

What do the screens show for `COc1ccc(C)cc1-n1nnnc1SC(C)C(=O)NC1CCCC1` (configuration not stated)?
RN4220 kill: -0.4; SSB-PriA inh: 1.7; Sa ugtP lethal: 5.2; Mtb hypoxia rep: 24.8*

How did O=C1C(SCCO)=C(SCCO)C(=O)c2ccccc21 do in these assays?
SSB-PriA inh: 101.3*

Results for CCOc1ccc(C(=O)Nc2ccc(N3CCN(C)CC3)cc2)cc1 ?
RN4220 kill: 6.1; SSB-PriA inh: -3.7; Sa ugtP lethal: 11.3; Mtb hypoxia rep: 18.2

How did CC(=CC(=O)OCCCCCCCCC(=O)O)CC1OCC(CC2OC2C(C)C(C)O)C(O)C1O (configuration not stated) do in these assays?
RN4220 kill: 100.2*; Sa ugtP lethal: 100.2*; Mtb hypoxia rep: 7.5

What do the screens show for `O=S(=O)(Nc1ccc(-c2ccc3nnc(-c4ccccn4)n3n2)cc1)c1ccccc1F`?
SSB-PriA inh: 101.0*

How did CS(=O)(=O)c1ccc2nc(NC(=O)c3ccc(NS(=O)(=O)c4ccc(F)c(F)c4)cc3)sc2c1 do in these assays?
RN4220 kill: 2.7; SSB-PriA inh: -11.2; Sa ugtP lethal: 11.9; Mtb hypoxia rep: 3.7

How did C1N2CN3CN1CN(C2)C3 do in these assays?
RN4220 kill: 2.4; SSB-PriA inh: -8.9; Sa ugtP lethal: 3.6; Mtb hypoxia rep: -3.2

What do the screens show for `Cc1cc(N)n(-c2nc(-c3ccccc3)cc(=O)[nH]2)n1`?
SSB-PriA inh: 53.0*!

How did COc1ccccc1C(C)Nc1ccc(S(=O)(=O)N2CCOCC2)cc1[N+](=O)[O-] (configuration not stated) do in these assays?
SSB-PriA inh: 70.2*

What do the screens show for `COC(=O)c1ccc(C)c(-n2c(N)c(C(=O)Nc3ccccc3C)sc2=S)c1`?
SSB-PriA inh: 39.0*

Results for CCn1cc(C(=O)O)c(=O)c2cnc(N3CCN(C(=S)Nc4ccccc4)CC3)nc21 ?
RN4220 kill: 17.4; SSB-PriA inh: -9.4; Sa ugtP lethal: 4.4; Mtb hypoxia rep: -7.3

What do the screens show for `COc1ccc(C(=O)Nc2cc(C)nn2-c2nc3c(cnn3-c3ccc(C)c(C)c3)c(=O)[nH]2)cc1OC`?
SSB-PriA inh: 91.0*

What do the screens show for `CCCCOC(=O)c1ccc(NC(=S)N2CCN(c3ncc4c(=O)c(C(=O)O)cn(CC)c4n3)CC2)cc1`?
RN4220 kill: 100.6*; SSB-PriA inh: -9.7; Sa ugtP lethal: 100.5*; Mtb hypoxia rep: 2.3

What do the screens show for `O=C(NCCn1nc(-c2ccncc2)ccc1=O)c1ccc2c(c1)OCO2`?
SSB-PriA inh: -11.0

Results for Cc1ccc(NC(=O)N2CCN(c3cc(-n4ccnc4C)ncn3)CC2)cc1F ?
SSB-PriA inh: -18.0

Results for COc1ccc(C(=O)Nc2cc(C)nn2-c2nc3c(cnn3-c3ccc(C)cc3)c(=O)[nH]2)cc1 ?
SSB-PriA inh: 0.0

What do the screens show for `Cn1nccc1C(=O)N(CC1CCCO1)c1nc2c(F)cccc2s1` (configuration not stated)?
SSB-PriA inh: -2.0

How did CCCCn1c(NS(=O)(=O)c2ccc(C)cc2)c(S(=O)(=O)c2ccccc2)c2nc3ccccc3nc21 do in these assays?
SSB-PriA inh: 22.8

How did CC1Cc2cc(-c3nn(-c4ccccc4)cc3/C=C3\SC(=S)NC3=O)ccc2O1 (configuration not stated) do in these assays?
SSB-PriA inh: 9.0

Screens (PubChem BioAssay)
